Assay outcomes deposited in PubChem by several laboratories.
RecA splice inh – blocks M. tuberculosis RecA intein splicing; cell-free RecA intein splicing, fluorescence; inhibition, % (no concentration beside the values); 290,000 tested, 0.75% active; AID 2221; in the data active means inhibition above about 30%;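 further: 0% = vehicle wells and 100% = reference inhibitor control wells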
Target sequence (P9WHJ3 whole entry, looked up, canonical isoform): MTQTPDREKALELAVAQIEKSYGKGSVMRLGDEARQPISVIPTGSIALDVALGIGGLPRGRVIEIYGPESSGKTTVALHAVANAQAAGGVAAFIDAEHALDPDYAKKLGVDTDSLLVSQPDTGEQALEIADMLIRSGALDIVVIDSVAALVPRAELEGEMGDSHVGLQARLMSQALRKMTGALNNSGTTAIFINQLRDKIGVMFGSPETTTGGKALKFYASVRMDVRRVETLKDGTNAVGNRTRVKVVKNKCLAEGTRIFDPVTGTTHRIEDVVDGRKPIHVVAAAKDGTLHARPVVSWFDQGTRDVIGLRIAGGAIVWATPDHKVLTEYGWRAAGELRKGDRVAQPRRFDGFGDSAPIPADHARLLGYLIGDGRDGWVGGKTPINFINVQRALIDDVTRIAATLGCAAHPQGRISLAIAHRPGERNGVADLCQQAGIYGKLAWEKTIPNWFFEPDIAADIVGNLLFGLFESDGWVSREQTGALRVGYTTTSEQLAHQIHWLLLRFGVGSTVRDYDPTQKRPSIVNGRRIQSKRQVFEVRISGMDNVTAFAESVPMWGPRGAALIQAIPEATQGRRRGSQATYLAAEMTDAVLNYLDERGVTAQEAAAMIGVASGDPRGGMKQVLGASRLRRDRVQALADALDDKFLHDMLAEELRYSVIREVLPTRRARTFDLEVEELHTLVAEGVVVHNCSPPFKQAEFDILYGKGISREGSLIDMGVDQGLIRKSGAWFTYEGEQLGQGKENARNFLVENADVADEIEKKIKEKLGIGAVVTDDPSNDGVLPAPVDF
CCHFV vOTU inh – CCHFV vOTU protease inhibition. AID 651958. 370,000 tested, 0.55% active. Pep-AMC fluorescence. inhibition, % at 11.5 µM; further: 0% = vehicle wells with enzyme and 100% = no enzyme wells
GDH-TPI counter-1 – inhibits GDH-TPI coupling enzymes, artifact for Mtb FBA screen | 360,000 tested, 1.2% active | inhibition, % at 4.8 µM | GDH-TPI coupled enzyme counterscreen, NADH absorbance;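 further: 0% = DMSO wells and 100% = wells lacking the enzyme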
Mtb FBA inh – inhibitors of M. tuberculosis fructose-bisphosphate aldolase | purified M. tuberculosis FBA, fluorescence read-out | 360,000 tested, 2.3% active | P9WQA3 | inhibition, % at 1 µM; in the data active means inhibition above about 27%;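 further: 0% = vehicle and 100% = reference inhibitor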
Mtb betalactam – beta-lactam sensitization of Mtb H37Rv; 330,000 tested, 0.27% active; inhibition, % at 25 µM; M. tuberculosis H37Rv growth with meropenem, percent inhibition; call rule not given here;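 further: growth measured after seven days incubation then overnight dye step; 0% = bacteria only wells and 100% = bacteria with antibiotic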
Mtb FBA confirm – Mtb FBA inhibition, confirmed; 5,600 tested, 78% active; inhibition, % at 1 µM; shares compounds with Mtb FBA inh; purified M. tuberculosis FBA, fluorescence read-out; AID 651616; in the data active means inhibition above about 27%;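 further: 0% = vehicle wells and 100% = reference inhibitor wells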
GDH-TPI counter-2 – GDH-TPI inhibition counter-screen for FBA inhibitors | shares compounds with Mtb FBA inh | GDH-TPI coupled enzyme counterscreen, fluorescence | inhibition, % at 1 µM | 5,600 tested, 81% active; in the data active means inhibition above about 10%
An asterisk follows results filed as active; i = inactive; ? = inconclusive; nt = no result given; + = active, no number. In the library only some 4.2% were active in any assay of this set; here they are far more common. Unless noted, no stated cut-off is given here; in the data, active means inhibition above about 30%; inactive means the rest.

SMILES | RecA splice inh | CCHFV vOTU inh | GDH-TPI counter-1 | Mtb FBA inh | Mtb betalactam | Mtb FBA confirm | GDH-TPI counter-2
CCN(CC)C(=O)c1cccc(-c2csc(C(O)c3ccc(F)cc3)n2)c1 (stereo unspecified) | nt | -4 | 10 | -2 | nt | nt | nt
COC(=O)C12C=C3CC(c4ccc(C)s4)=C3C(=O)N1Cc1[nH]c3ccccc3c1C2 (stereo unspecified) | nt | -12 | nt | nt | nt | nt | nt
CCN1c2ccccc2-c2nc3ccccc3n2C1c1cccnc1 (stereo unspecified) | -26 | -26 | 10 | 68* | -6 | 96* | 84*
C=CCN1C(=O)[C@H](CC(=O)NCc2cccc(C(F)(F)F)c2)[C@@]2(C(=O)OCC)CCCC=C12 | nt | 9 | nt | nt | nt | nt | nt
CCOc1ccc(-n2c(SCC(=O)Nc3ccccc3-c3ccccc3)nnc2-c2ccccc2)cc1 | nt | 10 | nt | nt | nt | nt | nt
Nc1c(C(=O)NCCN2CCOCC2)c2nc3ccccc3nc2n1-c1cccc(F)c1 | i | -154 | 23 | 104* | -8 | -5 | -6
O=C(Cc1ccccc1)N1CCC(Oc2cccnc2)CC1 | nt | -4 | nt | nt | nt | nt | nt
c1cc(-c2ccsc2)n2ccnc2c1 | nt | -33 | 5 | 56* | nt | 172* | 137*
c1cnc2cc(-c3ccsc3)ncc2c1 | nt | -13 | 15 | 29* | -4 | 8 | 5
COC(=O)c1cc(NS(=O)(=O)c2ccc(N3CCCCC3)c([N+](=O)[O-])c2)cc(C(=O)OC)c1 | 5 | 9 | 10 | 0 | 2 | nt | nt
Cc1ccc(SCc2cn3c(C)cc(C)nc3n2)cc1 | 12 | -6 | -1 | 5 | -5 | nt | nt
CCOC(=O)COc1nc2c(c(-c3ccco3)c1C#N)CCc1ccccc1-2 | 3 | -10 | 5 | 30* | 47 | 25 | 14*
CC(C)C[C@H](NC(=O)c1[nH]cnc1C(=O)N[C@@H](Cc1ccccc1)C(=O)OC(C)(C)C)C(=O)OCc1ccccc1 | 1 | 29 | 10 | -2 | -9 | nt | nt
COc1ccccc1-c1nc(-c2cccc(C)c2)no1 | 1 | 0 | 1 | 81* | 52 | 76* | 54*
COc1ccc(S(=O)(=O)N2CCCc3nc(-c4ccc(Br)cc4)ccc32)cc1 | nt | 1 | nt | nt | nt | nt | nt
COC(=O)c1cc2c(c3c4ccccc4n(S(=O)(=O)c4cccc(C)c4)c13)C(=O)N(Cc1ccc(N(C)C)cc1)C2 | nt | 7 | nt | nt | nt | nt | nt
O=C(N/N=C/c1ccc(-c2ccccc2[N+](=O)[O-])o1)c1cncc(Br)c1 | 28 | 7 | 29 | 0 | 41 | nt | nt
CCOC(=O)CC(=O)CSc1nc2c(c(C)c1C#N)CCC2 | -10 | -2 | 3 | 31* | -9 | 82* | 47*
Cn1c(=O)c2cc(NC(=O)CCc3ccc(O)cc3)ccc2n1Cc1cccc(C(F)(F)F)c1 | nt | -97 | 7 | 101* | nt | 7 | -7
CC1=C(C(=O)OC(C)C)C(c2cccnc2)C2=C(CCCC2=O)N1 (stereo unspecified) | -50 | -58 | 15 | 36* | -3 | 3 | -2
C=C(C)COc1ccc2c(C)c(CCC(=O)N3C[C@H]4C[C@@H](C3)c3cccc(=O)n3C4)c(=O)oc2c1 | -3 | -13 | 24 | 70* | -3 | 65* | 53*
COc1ccc(NC(=O)N(C)C[C@H]2OCCCC[C@@H](C)Oc3ccc(N(C)C)cc3C(=O)N([C@H](C)CO)C[C@@H]2C)cc1 | nt | 0 | 0 | 0 | nt | nt | nt
CCCc1cc(=O)oc2c(C)c(OCC(=O)N3CCC(C(N)=O)CC3)ccc12 | 0 | -7 | 25 | 24 | 0 | nt | nt
c1ccc(Oc2ccc(-c3ccnc4nc(N5CCOCC5)nn34)cc2)cc1 | 0 | -49 | 17 | 42* | 97 | + | +
CN1CCN(S(=O)(=O)c2ccc(N3CCN(S(=O)(=O)/C=C/c4ccccc4)CC3)nc2)CC1 | 2 | 27 | 8 | 2 | 4 | nt | nt
SMILES | RecA splice inh | CCHFV vOTU inh | GDH-TPI counter-1 | Mtb FBA inh | Mtb betalactam | Mtb FBA confirm | GDH-TPI counter-2
Cn1cnc([N+](=O)[O-])c1Sc1nc2ccccc2[nH]1 | 13 | 6 | 10 | -2 | 93 | nt | nt
O=c1cccc2n1CC1CC2CN(S(=O)(=O)c2cc(Cl)ccc2Cl)C1 (stereo unspecified) | -2 | 5 | 0 | -1 | -2 | nt | nt
CCCc1cc(NCc2ccccn2)n2c(nc3ccccc32)c1C#N | -45 | -44 | 4 | 50* | 3 | 86* | 68*
OC(c1cccc(Cl)c1)c1ncc(-c2cccc3ccccc23)[nH]1 (stereo unspecified) | nt | -14 | 7 | 37* | nt | 146* | 103*
O=C(N/N=C/C=C/c1ccccc1[N+](=O)[O-])c1cc(-c2cccnc2)nc2ccccc12 | -2 | -11 | 13 | -2 | 15 | nt | nt
COc1ccc2oc(C(=O)OCC(=O)N(CCC#N)c3ccccc3)c(C)c2c1 | -3 | 2 | -1 | 39* | -2 | 1 | -5
CC(=O)N1CCc2c(sc(NC(=O)C3CCCN3S(=O)(=O)c3cccs3)c2C#N)C1 (stereo unspecified) | 0 | 7 | 8 | 33* | -5 | 48* | 35*
Cc1cc(OC(C)C(=O)NCc2cccnc2)c2c(C)cc(=O)oc2c1 (stereo unspecified) | -1 | -9 | 9 | 108* | -5 | + | +
CCCc1cn(CC(C)n2c(=O)c3ccccc3n2Cc2cc(C(C)C)no2)nn1 (stereo unspecified) | nt | -17 | nt | nt | nt | nt | nt
O=C(O)c1cc2cc(OCc3ccccc3)ccc2[nH]1 | 3 | 8 | 4 | 39* | 8 | 129* | 97*
COC(=O)[C@]12C[C@H](CC(=O)NCCc3ccccc3OC)C(=O)N(CCC3=CCCCC3)C1=C[C@H](C(C)(C)C)O[C@@H]2C | nt | 20 | nt | nt | nt | nt | nt
COC(=O)C[C@H]1CC[C@H]2[C@H](COc3ccc(NC(=O)Cc4cccs4)cc3C(=O)N2C)O1 | nt | 2 | nt | nt | nt | nt | nt
O=C1CC(c2ccco2)CC2=C1C(c1ccccc1)n1nc(C(F)(F)F)nc1N2 (stereo unspecified) | -8 | 4 | 13 | 28* | -2 | 64* | 53*
O=C1NC(c2ccc(Cl)cc2)Nc2ccccc21 (stereo unspecified) | -4 | -5 | -4 | 8 | 2 | nt | nt
CCOC(=O)CCc1c(C)c2ccc(OC3CCCCC3=O)cc2oc1=O (stereo unspecified) | 0 | -54 | 5 | 109* | -6 | 151* | 132*
COc1ccc(/C=C(/NC(=O)c2ccccc2)C(=O)N/N=C/c2ccncc2)c(OC)c1 | 2 | 9 | 29 | 2 | 7 | nt | nt
COC(=O)C1=CN(Cc2cccs2)C=C(C(=O)OC)C1c1cccc(OC)c1OC | -10 | -20 | 9 | 53* | 6 | 82* | 75*
CCOc1cccc(-c2cnc3cccnn23)c1 | nt | -68 | 16 | 73* | nt | -3 | -6
CC(C)C[C@H]1C(=O)N2CCCC2[C@]2(O)O[C@](NC(=O)[C@@H]3C=C4c5cccc6[nH]cc(c56)CC4N(C)C3)(C(C)C)C(=O)N12 (stereo partly specified) | ? | nt | 10 | 4 | -9 | nt | nt
O=C(Nc1ncc(Cc2ccccc2)s1)C1=NCCN1 | -8 | -7 | 9 | 65* | 96 | 93* | 77*
Cc1ccc(Cn2cc(CN3CC=CS3(=O)=O)nn2)cc1 | nt | 0 | nt | nt | nt | nt | nt
CCc1cc(=O)oc2cc(OCC(=O)N3CC[C@@]4(O)CCCC[C@H]4C3)ccc12 | nt | -11 | 28 | 30* | -8 | 64* | 48*
Cc1ccnc(Nc2ccc(CCO)cc2)n1 | nt | -5 | nt | -2 | nt | nt | nt
Cc1ccc(-c2nn(-c3ccccc3)cc2/C=C/C(=O)O)o1 | -12 | -5 | 16 | 39* | 66 | -2 | -3
